Experimental data taken from PubChem BioAssay.
The source made the active and inactive calls. Unless noted, no rule for the calls is given here.

Key:
[1] = system: XIP peptide (Xip251-270) binding; experiment: XIP fragment 251-270 binding compounds – biochemical, small-molecule microarray, fluorescence 635/667 nm, 0.1 µg/mL protein, primary screen (AID 1182); settings: fluorescent protein binding, 635 nm, higher = more signal, called active from +8 up or from −8 down
[2] = system: XIP peptide (Xip251-270); experiment: compounds binding XIP fragment 251-270 – biochemical, small-molecule microarray, fluorescence 635/667 nm, 0.5 µg/mL protein, primary screen (AID 1183); settings: fluorescence 635 nm, higher = more signal
[3] = blood-stage malaria parasite viability loss – strain 3D7, DAPI fluorescence, 100 nL, primary screen (AID 1184);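 also: parasites grown inside human red blood cells in medium with human serum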; settings: P. falciparum 3D7 growth, 3 d, higher = more signal
[4] = target: Homeobox protein Hox-A13 (Mus musculus) (UniProt Q62424); experiment: disruptors of Hoxa13 oligonucleotide interaction – biochemical, fluorescence polarization, labeled oligonucleotide, primary screen (AID 1185); settings: Hoxa13:DNA binding, 15 min, higher = more signal, called active from +8 up or from −8 down
Sequence of Homeobox protein Hox-A13 (Mus musculus) (Q62424 whole entry, looked up): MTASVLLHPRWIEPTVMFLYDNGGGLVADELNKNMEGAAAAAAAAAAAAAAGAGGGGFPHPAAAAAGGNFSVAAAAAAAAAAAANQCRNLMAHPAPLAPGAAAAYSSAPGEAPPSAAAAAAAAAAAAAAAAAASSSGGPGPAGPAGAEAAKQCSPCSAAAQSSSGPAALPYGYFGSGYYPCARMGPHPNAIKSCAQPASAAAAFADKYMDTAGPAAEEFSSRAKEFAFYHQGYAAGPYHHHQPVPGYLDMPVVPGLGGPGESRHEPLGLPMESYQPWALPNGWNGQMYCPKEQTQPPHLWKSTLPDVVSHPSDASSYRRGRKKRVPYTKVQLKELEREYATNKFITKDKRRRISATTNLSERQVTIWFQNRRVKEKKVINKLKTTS

[5] = blockers of DNA damage checkpoint Chk1 activation – imaging, HeLa, hydroxyurea, phospho-Chk1 antibody, percent positive cells, primary screen (AID 1186); settings: hydroxyurea-induced phospho-Chk1 immunofluorescence imaging, higher = more signal
[6] = blockers of DNA damage checkpoint Chk1 activation – imaging, HeLa, hydroxyurea, phospho-Chk1 nuclear intensity, primary screen (AID 1187); settings: hydroxyurea-induced phospho-Chk1 immunofluorescence imaging, higher = more signal

| Compound | composite z-score [1] | composite z-score [2] | z-score [3] | z-score [4] | z-score [5] | z-score [6] |
| --- | --- | --- | --- | --- | --- | --- |
| C=CCC(OC(C)=O)[C@@H]1[C@@H](N(Cc2ccc(-c3ccccc3)cc2)C(=O)Cc2ccc(F)cc2)c2cc(OCCCO)ccc2N1C(=O)Cc1ccc2ccccc2c1 (stereo partly specified) | -0.632 (inactive) | 0.233 | -1.3 | -1.5 (inactive) | 0.433 (inactive) | -0.048 (inactive) |
| CO[C@H]1O[C@H](CO)[C@@H](OC(=O)CCc2ccccc2)[C@H](OC(=O)c2cc3ccccc3[nH]2)[C@H]1OC(=O)c1cc2ccccc2[nH]1 | 0.983 (inactive) | 0.637 | -1.03 | -0.797 (inactive) | -0.616 (inactive) | -1.27 (inactive) |
| CN1C(=O)[C@@H]2[C@@H](CC(COc3ccccc3)=C([C@H](O)CCc3ccccc3)[C@@H]2CO)C1=O | -0.221 (inactive) | 0.365 | -0.0804 | -6.39 (inactive) | -1.25 (inactive) | -1.34 (inactive) |
| CCOC(=O)C[C@H]1[C@H](OC(=O)c2ccc(-c3ccccc3)cc2)[C@@H](NC(=O)Cc2ccc(OC)cc2)c2cc(OCCCO)ccc2N1C(=O)Cc1ccc(OC)cc1 | 0.0878 (inactive) | -0.015 | -1.18 | -1.32 (inactive) | -0.366 (inactive) | 0.0566 (inactive) |
| COc1cc2c(cc1O)C(c1cccs1)N(Cc1sc3ccccc3c1Cl)CC2 (stereo unspecified) | 0.791 (inactive) | 0.867 | -1.66 | -1.54 (inactive) | 0.326 (inactive) | 0.638 (inactive) |
| COCCOC(=O)N1C(=O)[C@@]2(c3cc(C#CC4(O)CCCCCC4)ccc31)[C@H](c1ccc(OCCO)cc1)N1[C@H](c3ccccc3)[C@H](c3ccccc3)OC(=O)[C@H]1[C@@H]2C(=O)Nc1nc2ccccc2s1 | 0.284 (inactive) | 0.78 | -0.726 | 1.07 (inactive) | 0.218 (inactive) | 0.561 (inactive) |
| COCCOC(=O)N1C(=O)[C@@]2(c3ccccc31)[C@H](c1ccc(OCCO)cc1)N1[C@H](c3ccccc3)[C@H](c3ccccc3)OC(=O)[C@H]1[C@@H]2C(=O)N1CCCCCCC1 | 8.16 (active) | 1.04 | -2.08 | -15.8 (active) | -0.17 (inactive) | 0.128 (inactive) |
| COC(=O)[C@@]1(Cc2ccccc2)[C@H]2c3cc(C(=O)N(C)C)n(CCn4cc([N+](=O)[O-])nc4C)c3C[C@H]2CN1C(=O)c1ccccc1 | 0.731 (inactive) | 0.83 | 0.391 | -1.73 (inactive) | -0.3 (inactive) | -0.424 (inactive) |
| CC(C)CNC(=O)[C@@]1(C)c2ccccc2C(=O)N(Cc2cc(C(F)(F)F)cc(C(F)(F)F)c2)[C@H]1c1ccc(CO)cc1 | -0.337 (inactive) | 0.145 | -0.607 | -2.63 (inactive) | 0.0613 (inactive) | 0.447 (inactive) |
| COc1ccc([Si](C)(C)[C@H]2[C@H](CC(=O)N3CCC[C@H]3CO)O[C@@]3(C(=O)N(Cc4ccc(N5CCC5=O)cc4)c4ccccc43)[C@@H]2C)cc1 | 1.18 (inactive) | 0.709 | -0.986 | -3.74 (inactive) | 0.312 (inactive) | -0.36 (inactive) |
| COC(=O)[C@@]1(Cc2ccc(OC)cc2)[C@H]2c3cc(C(=O)N4CCCC4)n(Cc4cc(C)n(C)n4)c3C[C@H]2CN1C(=O)c1ccccc1 | 1.26 (inactive) | 0.528 | -1.44 | -4.85 (inactive) | -0.6 (inactive) | -0.279 (inactive) |
| C=CCNC(=O)[C@H]1[C@@H]2C(=O)O[C@@H](c3ccccc3)[C@@H](c3ccccc3)N2[C@@H](c2ccc(OCCO)cc2)[C@]12C(=O)N(C(=O)OCCOC)c1ccc(C#Cc3ccc(OC)cc3)cc12 | 0.0294 (inactive) | 0.719 | -2.38 | 4.25 (inactive) | -0.499 (inactive) | -0.744 (inactive) |
| CCOC(=O)C1=C[C@@H](C(C)(C)C)N(S(=O)(=O)c2ccc(C)cc2)[C@H]1c1ccc(C)cc1 | 0.177 (inactive) | 0.325 | -2.07 | -0.0064 (inactive) | 0.0978 (inactive) | -0.184 (inactive) |
| CC(C)C[C@@H]1NC(=O)[C@@]23C(=O)N[C@@H](Cc4ccccc4)C2[C@H](C)[C@@]2(C)O[C@H]2C3/C=C/C/C=C\CNC(=O)[C@@H](C)NC1=O (stereo partly specified) | 0.772 (inactive) | 0.649 | -1.65 | -4.91 (inactive) | -0.674 (inactive) | -0.734 (inactive) |
| [N-]=[N+]=Nc1ccccc1C[C@]1(C(=O)O)N=C(c2ccc(OCCCO)cc2)O[C@H]1c1ccccc1 | 0.471 (inactive) | 0.641 | 0.283 | -5.34 (inactive) | 0.496 (inactive) | 0.558 (inactive) |
| C=CCNC(=O)[C@@H]1[C@H]2C(=O)O[C@H](c3ccccc3)[C@H](c3ccccc3)N2[C@H](c2ccc(OCCO)cc2)[C@@]12C(=O)N(C(=O)OCCOC)c1ccc(C#CCCO)cc12 | 0.649 (inactive) | 0.69 | -1.56 | -1.19 (inactive) | -0.604 (inactive) | -0.826 (inactive) |
| CC(C)[C@H]1NC(=O)[C@@]23C(=O)N[C@@H](Cc4ccccc4)C2[C@H](C)[C@@]2(C)O[C@H]2C3/C=C/C/C=C\CNC(=O)[C@H](Cc2ccccc2)NC1=O (stereo partly specified) | 0.21 (inactive) | 0.763 | -2.45 | -5.69 (inactive) | 0.174 (inactive) | 0.5 (inactive) |
| C=C(CCCC)C(=O)CC[C@H](OC(=O)c1ccccc1-c1ccccc1C(=O)O)c1ccccc1OCCO | 0.267 (inactive) | 0.0422 | -2.61 | -5.63 (inactive) | -0.309 (inactive) | -0.102 (inactive) |
| COc1ccc(C#Cc2ccc3c(c2)[C@]2(C(=O)N3)[C@H](C(=O)N3CCCCCCC3)[C@H]3C(=O)O[C@H](c4ccccc4)[C@H](c4ccccc4)N3[C@@H]2c2ccc(O)cc2)cc1 | 2.34 (inactive) | 0.755 | -1.56 | 0.625 (inactive) | -0.25 (inactive) | -0.372 (inactive) |
| O=C1N[C@@H](Cc2ccccc2)C(=O)N2[C@@H]1C[C@@H](C(=O)O)[C@H]2c1ccc(O)cc1 | 0.24 (inactive) | 0.649 | -0.394 | -2.41 (inactive) | -0.0256 (inactive) | 0.0853 (inactive) |
| COCC(=C=CC[C@@H](O)c1ccc(OCCO)cc1)CCO | 0.474 (inactive) | 0.429 | -1.46 | -3.22 (inactive) | -0.321 (inactive) | 0.301 (inactive) |
| COCCOC(=O)N1C(=O)[C@@]2(c3cc(C#CCC(C(=O)OC)C(=O)OC)ccc31)[C@H](C(=O)NC[C@H](O)c1ccccc1)[C@H]1C(=O)O[C@H](c3ccccc3)[C@H](c3ccccc3)N1[C@@H]2c1ccc(O)cc1 | 0.363 (inactive) | 0.724 | -1.84 | -1.61 (inactive) | -0.129 (inactive) | -0.117 (inactive) |
| COc1ccc(C#Cc2ccc3c(c2)[C@]2(C(=O)N3)[C@H](c3ccc(OCCO)cc3)N3[C@H](c4ccccc4)[C@H](c4ccccc4)OC(=O)[C@H]3[C@@H]2C(=O)N2CCc3cc(OC)c(OC)cc3C2)cc1 | 0.119 (inactive) | 0.659 | -1.92 | 2.11 (inactive) | -0.0018 (inactive) | 0.0006 (inactive) |
| COCCOC(=O)N1C(=O)[C@@]2(c3cc(C#CCCO)ccc31)[C@H](c1ccccc1OCCO)N1[C@H](c3ccccc3)[C@H](c3ccccc3)OC(=O)[C@H]1[C@@H]2C(=O)N1CCCCCCC1 | 0.783 (inactive) | 0.759 | -2.25 | 3.84 (inactive) | -0.304 (inactive) | -0.387 (inactive) |
| Cc1nc2cc(Br)ccc2c(=O)n1Cc1cccc(O)c1 | 0.651 (inactive) | 0.529 | -0.563 | 0.464 (inactive) | 0.18 (inactive) | 0.257 (inactive) |
| C=C(CCCC)C(=O)CC[C@H](OC(C)=O)c1ccc(OCCO)cc1 | 0.783 (inactive) | 0.227 | -3.07 | -6.07 (inactive) | -0.427 (inactive) | -0.523 (inactive) |
